Assay results published in ChEMBL document CHEMBL3988442, “University of Dundee, Small-Polar-MMV Screening Library” (2021).
Screen size: about 48,000 compounds; about 13,000 (27%) showed an effect of 50% or more. Some of the results follow.

tested on: Wolbachia pipientis; test: Anti-Wolbachia Cell-Based Screen; format: functional; design: scale not given: in the data most compounds retested in dose-response had high values; conditions: 5 µM

| SMILES | Percent Effect [%] |
| --- | --- |
| Cc1cnc(C)c(-c2cc(O)c3c(c2)CN(Cc2nccs2)CCO3)n1 | 17.73 |
| CN1CCC(CNC(=O)Cc2ccc(N(C)C)cc2)CC1 | -0.2873 |
| CC(C)c1nnc2n1CCN(C(=O)c1cccc(OCC(N)=O)c1)C2 | -10.94 |
| CO[C@H]1CN(Cc2cc(Cn3cncn3)c(C)cc2C)CC[C@H]1N | 13.4 |
| O=C1CC2(CCN(CCCF)CC2)CN1Cc1cc(F)cc(F)c1 | 93.67 |
| O=C(NCc1ccc2c(c1)OCO2)N1CCCC2(C1)OCCO2 | 2.082 |
| CC(NCC(=O)NCC(=O)Nc1ccc(F)cc1)c1cccs1 (centres undefined) | 91.77 |
| COc1ccc(CCN2CCc3c(nc(C4CC4)n3C)C2)cc1 | -1.016 |
| CN(C)S(=O)(=O)c1ccc(CN2CCC(C(N)=O)CC2)o1 | -3.214 |
| O=C(CN1CCc2cncnc2C1)NC1CCCCNC1=O (centres undefined) | -3.554 |
| CCCC(=O)N1CCN(Cc2cc(-c3ccncc3)nn2C)CC1 | 103.8 |
| Cc1ccc(CN2CC[C@@H]3OCCN(Cc4ccncc4)[C@H]3CC2)s1.O=C(O)C(F)(F)F.O=C(O)C(F)(F)F.O=C(O)C(F)(F)F | 91.24 |
| CCN1CCN(C(=O)c2cc(F)cc3nc(C)c(C)nc23)CC1 | -0.6809 |
| FC(F)(F)c1cc(C2CCCN(Cc3cccnc3)C2)n[nH]1 (centres undefined) | 5.486 |
| CN(C)S(=O)(=O)N1C[C@@H]2CC[C@H](C1)N(Cc1ccc(F)c(F)c1)C2 | -2.464 |
| Cn1ccc(C(=O)NCc2ccc(CN3CCCC3)cc2)cc1=O | 100.9 |
| COc1ccc(CNC[C@@]2(COc3cccnc3)C[C@@H](O)[C@@H](O)C2)cc1.Cl | -5.616 |
| CN1CC2(CCN(C(=O)c3ccc(=O)n(C)c3)CC2)CC1=O | 119.6 |
| O=C(O)C(F)(F)F.O=C1COC2(CCN(c3ccccn3)CC2)CN1 | -3.085 |
| CN1CCCC[C@@H]2[C@H]1[C@@H](c1ccccc1)CCN2C(=O)c1ccccc1 | -7.424 |
| COc1ccc(CNC(=O)N2CCCN(CC3CCCCC3)CC2)cn1 | -6.571 |
| O=C1NCCN1C1CCCN(Cc2nnc(-c3ccc(F)cc3)o2)C1 (centres undefined) | 8.098 |

| SMILES | Percent Effect [%] |
| --- | --- |
| O=C(O)C(c1ccc2c(c1)OCO2)N1CCC(O)(c2cccnc2)CC1 (centres undefined) | -24.46 |
| Cc1nccn1CC1CCCN1CCCc1nc(-c2cccs2)no1 (centres undefined) | 8.035 |
| Cc1nc(CNc2ncc(Br)cn2)n[nH]1 | -4.306 |
| N[C@H]1CN(C(=O)c2ccc3[nH]c(CO)nc3c2)C[C@@H]1c1ccccc1 | 103.3 |
| Nc1ccnc(-c2cc(NC3CCNCC3)nc3[nH]ccc23)c1 | 10.25 |
| Cc1ccc(NCc2cccc3cn[nH]c23)cc1OC1CCOC1 (centres undefined) | 0.01014 |
| O=C(c1ccccn1)N1CCCN(Cc2nnc(C3CC3)o2)CC1 | -3.394 |
| Cc1cnn(CC2CCCN2C(=O)CCc2ccncc2)c1 (centres undefined) | 138.1 |
| COc1ccccc1CN1CCC(Cc2cnc(CN(C)C)cn2)CC1 | 110 |
| COCCn1cc(NC(=O)NC(C)CCc2ccccc2)ccc1=O (centres undefined) | -2.537 |
| CC(CNc1cncc(-n2cccn2)n1)N(C)c1ccccc1 (centres undefined) | 0.6159 |
| O=C(NC1CC1)c1cc(Cl)ccc1-n1cnnn1 | 2.892 |
| Cc1noc(C)c1C1CCCN1CCC(=O)N1CCc2ccccc2C1 (centres undefined) | -8.027 |
| Cl.O=C(N1CCCC1)N1CCc2c(CNc3ncccn3)cncc2C1 | -8.095 |
| CCCc1cc(C(=O)N2CCC3(CCCNC3=O)C2)cs1 (centres undefined) | 9.333 |
| O=C(c1ccc[nH]1)N1CCN(Cc2ccncc2)c2ncccc2C1 | 105 |
| CCOC(=O)c1cc2c(=O)[nH]c(=O)n(CCc3ccccc3)c2nc1C | -3.034 |
| CN(C)C(=O)COCc1nnc2n1CCN(Cc1ccsc1)C2.O=C(O)C(F)(F)F | 3.675 |
| O=C(O)C(F)(F)F.O=S(=O)(C1CC1)N1CC[C@]2(C[C@@H](Oc3ccccn3)CO2)C1 | -7.855 |
| Cc1cccc(CNC(Cc2ccsc2)c2nc(C)c(C)s2)n1.Cl (centres undefined) | 125.8 |
| CCOCC(O)CN1CCN(C(=O)c2cc(F)cc(F)c2)CC1 (centres undefined) | 99.72 |
| O=C(c1cnn2cc(CCO)cnc12)N1CCOC(C(F)(F)F)C1 (centres undefined) | -0.009577 |

| SMILES | Percent Effect [%] |
| --- | --- |
| c1nc(NCC2(N3CCOCC3)CCSC2)c2sccc2n1 (centres undefined) | -18.02 |
| CC(C)(C)c1ncc(C(=O)NCCNC(=O)c2ccccc2)s1 | 3.571 |
| Cc1cccc(CN2C(=O)CC[C@@H]3[C@H]2CCN3Cc2cccnc2)n1.O=C(O)C(F)(F)F.O=C(O)C(F)(F)F.O=C(O)C(F)(F)F | -1.034 |
| CC(C)c1ccc(OCCC(=O)N(C)CC(N)=O)cc1 | 4.31 |
| Cc1nc(NC(=O)C2CCCN(C(N)=O)C2)sc1-c1ccccc1 (centres undefined) | 3.163 |
| CC(=O)N1CCCC(Cc2cncc(Br)c2)CC1 (centres undefined) | -3.498 |
| CCN(Cc1ccc2c(c1)OCCO2)C(=O)NCc1csc(C)n1 | -4.508 |
| CC(Cc1ccc2c(c1)OCO2)c1cn(CCN2CCCC2)nn1 (centres undefined) | 21.75 |
| COc1cc(-c2nc3c([nH]2)CCCNC3=O)cc(OC)c1OC | 91 |
| COCC1c2c(cnn2CC2CC2)CCN1Cc1cc(C)on1.O=C(O)C(F)(F)F.O=C(O)C(F)(F)F (centres undefined) | 63.1 |
| CCc1cnc(N2CC[C@@H]3CN(C(=O)c4ccco4)CCO[C@@H]3C2)nc1 | 10.92 |
| CC(=O)N1CCC(N2CCN3C(=O)N(Cc4ccccn4)C[C@H]3C2)CC1 | -4.667 |
| Cc1nnn2c1COC(CNCc1ccccn1)C2.O=C(O)C(F)(F)F (centres undefined) | -4.028 |
| CNC(=O)CC1CCN(C(=O)Nc2ccc(-c3cc[nH]n3)cc2)CC1 | 6.092 |
| CCn1ncc2c1C(COC)CN(Cc1ccc(F)cc1)C2.O=C(O)C(F)(F)F.O=C(O)C(F)(F)F (centres undefined) | 110 |
| Cn1ncc2c(=O)[nH]c(CN3CCCC3Cc3ccc(F)cc3)nc21 (centres undefined) | 116 |
| COC(=O)c1cccc(C(=O)N(C)Cc2cccc(F)c2)c1 | 85.67 |
| CN1CCN([C@@H]2CN(C(=O)c3cc4ccc(F)cc4[nH]3)C[C@H]2O)CC1 | 68.22 |
| CN(CCc1ccncc1)C1CCCN(Cc2noc(C3CC3)n2)C1 (centres undefined) | 107.5 |
| COCCN1CCCC(CCCc2ccccn2)(C(N)=O)C1 (centres undefined) | 100.6 |
| Cc1cc(O)nc(C2CCCN(Cc3ccncc3)C2)n1 (centres undefined) | -8.016 |
| CC(=O)NCCc1ccc(S(=O)(=O)N(CC(C)C)C(C)C)s1 | -14.51 |

| SMILES | Percent Effect [%] |
| --- | --- |
| O=C(O)C(F)(F)F.c1csc(CN2C[C@H](OCC3CCOCC3)[C@H]3COC[C@H]32)n1 | 78.63 |
| Cc1cc(C)n(CC2CCCN2C(=O)CCCc2ccccn2)n1 (centres undefined) | -3.027 |
| O=C(c1cc(F)ccc1F)C1CCN(C(=O)c2ccco2)CC1 | 137.2 |
| N#Cc1c(Cl)nsc1NCc1ccc(N2CCCC(C(N)=O)C2)cc1 (centres undefined) | 6.894 |
| Cc1ncc(CN(C)C2CCCN(Cc3noc(C4CC4)n3)C2)s1 (centres undefined) | 1.76 |
| CC(=O)c1cccc(S(=O)(=O)NCC(C)(O)c2cccs2)c1 (centres undefined) | 1.748 |
| Cc1cc(C(=O)NCCSC2CCCC2)no1 | -0.7527 |
| CC(C(=O)NCC(C)(C)c1ccc(Br)cc1)n1cncn1 (centres undefined) | 77.11 |
| Cc1nc(-c2nnc(SCC(=O)O)n2C(C)c2ccccc2)co1 (centres undefined) | -6.545 |
| CCCN(C)S(=O)(=O)NC(=O)c1ccc(CC)o1 | 14.97 |
| O=C(O)c1cc(S(=O)(=O)N2CCOc3ccccc32)ccc1F | 8.076 |
| CCN(CC)C(=O)[C@@H]1C[C@H](N)CN1C(=O)c1cc2c([nH]c1=O)CCC2 | -7.026 |
| COc1cc(-c2nc(N)n[nH]2)cc(OC)c1OC | 107.9 |
| COCC1CN(Cc2ccc(C)o2)Cc2cnn(CC3CCOCC3)c21.O=C(O)C(F)(F)F.O=C(O)C(F)(F)F (centres undefined) | 3.505 |
| Cc1cc(C(=O)N2CCN(c3nc4c(C(C)C)cccc4s3)CC2)no1 | 100.9 |
| Cc1ccc(N2CCC3(CCN(Cc4nccs4)CC3)CC2)nn1 | 5.38 |
| CNc1cc(C)nc(N2CCC3(CC2)[C@H](O)C[C@@H]3O)n1 | -5.411 |
| CC(C)c1nccn1-c1cncc(C2CCCN(C3CCCCC3)C2)n1 (centres undefined) | 98.48 |
| Brc1ccc(C2(CNCc3cc[nH]c3)CCOCC2)cc1 | 10.2 |
| CCN(CC1CCOC1)C(=O)c1ccccc1NS(=O)(=O)CC (centres undefined) | 0.4037 |
| CCCc1cc(CN(C)C2CC(C)(C)NC(C)(C)C2)n[nH]1 | -6.342 |
| Cc1ccc(N2CCCN(C(=O)c3cccc4c3ccn4C)CC2)nn1 | -26.18 |

| SMILES | Percent Effect [%] |
| --- | --- |
| Cc1ccc(CN2CCN(Cc3ccncc3)CC2=O)cc1 | -11.1 |
| COCCn1cnnc1Cn1ccnc1-c1ccccc1C | -14.43 |
| COc1ccccc1OCc1cc(C(=O)N2CCOCC2CO)n[nH]1 (centres undefined) | -19.45 |
| Cc1cc(CN(C)CC2(O)CCCN(CCC3CCCCC3)C2=O)no1 (centres undefined) | -6.768 |
| COc1nn(C)c2c1CCCN(S(=O)(=O)c1ccccc1F)C2 | 9.619 |
| CC(C)CCNC(=O)CCc1ccnc2ccccc12 | -1.133 |
| Cc1nc(CN2CCCC2c2ccsc2)nc2ccccc12 (centres undefined) | 1.892 |
| CS(=O)(=O)CCC(=O)N(Cc1c(F)cccc1F)C1CCCC1 | -8.645 |
| COCC(C)NC(=O)c1cc(Br)c2c(c1)OCCO2 (centres undefined) | -1.818 |
| COc1ccc(-c2csc(N)c2C#N)cc1OC | -8.208 |
| O=C(Cc1ccccc1)NCCNS(=O)(=O)C1CCCCC1 | 110.7 |
| CSCC(=O)NC1CCN(C(C)c2ccccc2)CC1 (centres undefined) | -9.489 |
| CC(=O)NCC(=O)N1CCc2c(CN(C)C)nn(C(C)C)c2C1 | -2.95 |
| CC(=O)N(C)C1CCN(C(=O)NCC(C)Cc2cccs2)CC1 (centres undefined) | 8.983 |
| CC(C)n1c(C(=O)N2CCCC2)nc2c1CCN(C)C2.O=C(O)C(F)(F)F | -17.76 |
| Cc1ccc2[nH]c3c(c2c1)CN(C(=O)CN(C)CC1OCCO1)CC3 | 95.71 |
| CCC[C@H]1CN(S(=O)(=O)c2ccc(-c3c(C)noc3C)s2)C[C@@H]1N | -6.038 |
| CCc1n[nH]c(C2CN(C(=O)c3ccc(NC4CC4)nc3)CCO2)n1 (centres undefined) | 134.6 |
| O=C(c1ccc2cccc(F)c2n1)N1CCN(CCn2cccc2)CC1 | 4.444 |
| CCOC(=O)COC1CCN(C(C)=O)CC(=O)N(C)c2ccccc21 (centres undefined) | 107.2 |
| O=C(NCCO)Nc1ccc(Br)c(F)c1 | -6.574 |
